The campaign covered roughly 5,500 compounds. About 2,000 (36%) were called active. Another 18% or so got no clear call; they are omitted. Cut-off read from the data, not from the text of the source: active = normalized growth mostly below about 0.91 (no sharp cut-off); inconclusive = no clear call, values can overlap the other calls; inactive = mostly above about 0.92. This is one part of the list.
Assay: chemical genetic growth profiling, strain panel (AID 1159580);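 note: tested at 20 µM; growth read once vehicle control cultures reached saturation at 30 °C; 1 = growth at the plate median or of vehicle wells; lower values mean less growth of the strain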
Conditions: S. cerevisiae deletion strains, growth OD

Measured: normalized growth

CC(=O)O[C@@H]1CC2C(C)(C)CCC(=O)[C@]2(C)C2CC[C@@]3(C)[C@H](c4ccoc4)OC(=O)C4OC43[C@@]21C (stereo partly specified)
inactive: locus YAL013W, strain DEP1, active compounds read low 1 | locus YAL021C, strain ccr4, active compounds read low 0.98 | locus YAL026C, strain drs2, active compounds read low 1 | locus YAL030W, strain snc1, active compounds read low 1.01 | locus YBL061C, strain skt5, active compounds read low 1.01 | locus YBR009C, strain hhf1, active compounds read low 1 | locus YBR021W, strain FUR4, active compounds read low 0.989 | locus YBR023C, strain chs3, active compounds read low 1 | locus YBR171W, strain sec66, active compounds read low 0.986 | locus YBR229C, strain ROT2, active compounds read low 0.996 | locus YBR231C, strain swc5, active compounds read low 0.993 | locus YBR279W, strain paf1, active compounds read low 1.01 | locus YCL011C, strain gbp2, active compounds read low 0.984 | locus YCL016C, strain dcc1, active compounds read low 1.01 | locus YCL029C, strain bik1, active compounds read low 0.984 | locus YCL061C, strain MRC1, active compounds read low 1.02 | locus YCL069W, strain vba3, active compounds read low 0.99 | locus YCR088W, strain abp1, active compounds read low 0.991 | locus YDL005C, strain med2, active compounds read low 0.994 | locus YDL035C, strain GPR1, active compounds read low 1.03 | locus YDL040C, strain nat1, active compounds read low 0.986 | locus YDL074C, strain BRE1, active compounds read low 0.994 | locus YDL101C, strain DUN1, active compounds read low 0.984 | locus YDL185W, strain tfp1, active compounds read low 0.981 | locus YDL192W, strain arf1, active compounds read low 0.993 | locus YDR001C, strain nth1, active compounds read low 0.998 | locus YDR069C, strain doa4, active compounds read low 1.01 | locus YDR101C, strain arx1, active compounds read low 0.991 | locus YDR137W, strain rgp1, active compounds read low 1.05 | locus YDR159W, strain sac3, active compounds read low 1.02 | locus YDR162C, strain NBP2, active compounds read low 1.02 | locus YDR195W, strain ref2 0.941 | locus YDR297W, strain sur2, active compounds read low 1 | locus YDR318W, strain mcm21, active compounds read low 0.993 | locus YDR334W, strain swr1, active compounds read low 0.986 | locus YDR335W, strain msn5, active compounds read low 0.987 | locus YDR388W, active compounds read low 0.98 | locus YDR392W, strain spt3, active compounds read low 0.991 | locus YDR502C, strain sam2, active compounds read low 0.973 | locus YEL003W, strain gim4, active compounds read low 0.995 | locus YEL037C, strain rad23, active compounds read low 0.984 | locus YEL061C, strain CIN8 (second series), active compounds read low 0.987 | locus YEL061C, strain CIN8, active compounds read low 1.01 | locus YER015W, strain faa2, active compounds read low 1 | locus YER016W, strain bim1, active compounds read low 1 | locus YER110C, active compounds read low 0.978 | locus YER111C, strain swi4, active compounds read low 0.987 | locus YER155C, strain BEM2 (second series), active compounds read low 1.02 | locus YER155C, strain BEM2, active compounds read low 0.988 | locus YER167W, strain BCK2, active compounds read low 1 | locus YFR010W, strain ubp6, active compounds read low 0.979 | locus YGL078C, strain dbp3, active compounds read low 0.994 | locus YGL086W, strain mad1, active compounds read low 0.985 | locus YGL167C, strain pmr1, active compounds read low 1.01 | locus YGL173C, strain kem1, active compounds read low 1.01 | locus YGL227W, strain vid30, active compounds read low 0.994 | locus YGL240W, strain doc1, active compounds read low 0.984 | locus YGL248W, strain PDE1, active compounds read low 0.988 | locus YGL253W, strain hxk2, active compounds read low 0.966 | locus YGR135W, strain pre9, active compounds read low 0.973 | locus YGR229C, strain SMI1, active compounds read low 1.02 | locus YGR252W, strain gcn5, active compounds read low 0.952 | locus YHR013C, strain ard1, active compounds read low 0.994 | locus YHR027C, strain rpn1, active compounds read low 1.01 | locus YHR079C, strain IRE1 (second series), active compounds read low 0.99 | locus YHR094C, strain hxt1, active compounds read low 0.983 | locus YHR129C, strain ARP1, active compounds read low 0.997 | locus YHR142W, strain chs7, active compounds read low 0.991 | locus YHR200W, strain rpn10, active compounds read low 0.975 | locus YIL066C, strain RNR3, active compounds read low 1 | locus YIL073C, strain SPO22, active compounds read low 1 | locus YIL125W, strain kgd1, active compounds read low 0.989 | locus YIR030C, strain dcg1, active compounds read low 0.987 | locus YJL092W, strain hpr5, active compounds read low 0.985 | locus YJL095W, strain BCK1 (second series), active compounds read low 1 | locus YJL095W, strain BCK1, active compounds read low 0.988 | locus YJL115W, strain asf1, active compounds read low 0.994 | locus YJL129C, strain trk1, active compounds read low 0.996 | locus YJL134W, strain LCB3, active compounds read low 0.998 | locus YJL154C, strain vps35, active compounds read low 1 | locus YJL164C, strain tpk1, active compounds read low 1.01 | locus YJL166W, strain qcr8, active compounds read low 1.02 | locus YJL168C, strain set2, active compounds read low 0.988 | locus YJL187C, strain SWE1 (second series), active compounds read low 0.977 | locus YJL187C, strain SWE1, active compounds read low 1 | locus YJR043C, strain POL32, active compounds read low 1.02 | locus YKL009W, strain mrt4, active compounds read low 1.01 | locus YKL068W, active compounds read low 0.992 | locus YKL085W, strain MDH1 (second series), active compounds read low 1 | locus YKL085W, strain MDH1, active compounds read low 1 | locus YKL160W, strain elf1, active compounds read low 1.02 | locus YKL190W, strain CNB1, active compounds read low 1.01 | locus YKR001C, strain vps1, active compounds read low 0.983 | locus YKR026C, strain gcn3, active compounds read low 1 | locus YKR091W, strain srl3, active compounds read low 1 | locus YLL001W, strain dnm1, active compounds read low 1.03 | locus YLL026W, active compounds read low 1.01 | locus YLL041C, strain sdh2, active compounds read low 0.993 | locus YLR027C, strain aat2, active compounds read low 1.01 | locus YLR039C, strain RIC1, active compounds read low 1.06 | locus YLR058C, strain SHM2, active compounds read low 0.992 | locus YLR102C, strain apc9, active compounds read low 0.987 | locus YLR221C, strain rsa3, active compounds read low 1 | locus YLR258W, strain gsy2, active compounds read low 0.996 | locus YLR262C, strain YPT6 (second series), active compounds read low 1.03 | locus YLR262C, strain YPT6, active compounds read low 1.1 | locus YLR268W, strain sec22, active compounds read low 0.994 | locus YLR320W, strain mms22, active compounds read low 1.01 | locus YLR342W, strain FKS1 (second series), active compounds read low 1.05 | locus YLR342W, strain FKS1, active compounds read low 1.01 | locus YLR357W, strain rsc2, active compounds read low 0.97 | locus YLR370C, strain arc18, active compounds read low 0.983 | locus YLR371W, strain rom2, active compounds read low 0.992 | locus YLR384C, strain iki3, active compounds read low 0.997 | locus YLR418C, strain cdc73, active compounds read low 0.956 | locus YML016C, strain PPZ1, active compounds read low 0.999 | locus YML032C, strain rad52, active compounds read low 0.986 | locus YML120C, strain ndi1, active compounds read low 1 | locus YML124C, strain tub3, active compounds read low 0.994 | locus YMR058W, strain fet3, active compounds read low 0.999 | locus YMR078C, strain ctf18, active compounds read low 1 | locus YMR125W, strain sto1, active compounds read low 0.987 | locus YMR129W, active compounds read low 1.01 | locus YMR205C, strain PFK2, active compounds read low 1.04 | locus YMR223W, strain ubp8, active compounds read low 0.996 | locus YMR231W, strain pep5, active compounds read low 0.97 | locus YMR307W, strain GAS1, active compounds read low 1.07 | locus YNL067W, strain RPL9B, active compounds read low 0.987 | locus YNL071W, strain lat1, active compounds read low 0.993 | locus YNL209W, strain ssb2, active compounds read low 1.01 | locus YNL233W, strain BNI4, active compounds read low 1 | locus YNL248C, strain rpa49, active compounds read low 0.996 | locus YNL250W, strain rad50, active compounds read low 0.978 | locus YNL271C, strain bni1, active compounds read low 0.97 | locus YNL298W, strain CLA4, active compounds read low 0.996 | locus YNL307C, strain MCK1, active compounds read low 0.986 | locus YNL322C, strain KRE1 (second series), active compounds read low 0.99 | locus YNR049C, strain mso1, active compounds read low 1 | locus YNR052C, strain pop2, active compounds read low 0.966 | locus YOL006C, strain TOP1, active compounds read low 1.05 | locus YOL012C, strain htz1 0.864 | locus YOL147C, strain pex11, active compounds read low 0.982 | locus YOR001W, strain rrp6, active compounds read low 0.973 | locus YOR061W, strain CKA2, active compounds read low 0.998 | locus YOR069W, strain VPS5, active compounds read low 0.99 | locus YOR070C, strain gyp1, active compounds read low 1 | locus YOR080W, strain dia2, active compounds read low 1 | locus YOR083W, strain WHI5, active compounds read low 1.02 | locus YOR106W, strain vam3, active compounds read low 1.01 | locus YOR136W, strain idh2, active compounds read low 0.993 | locus YOR144C, strain elg1, active compounds read low 0.988 | locus YOR184W, strain ser1, active compounds read low 1.02 | locus YOR265W, strain rbl2, active compounds read low 0.996 | locus YOR270C, strain vph1, active compounds read low 1.02 | locus YOR290C, strain snf2, active compounds read low 0.981 | locus YOR316C, strain cot1, active compounds read low 0.984 | locus YPL051W, strain arl3, active compounds read low 1.02 | locus YPL055C, strain LGE1, active compounds read low 1.02 | locus YPL078C, strain atp4, active compounds read low 1.02 | locus YPL106C, strain sse1, active compounds read low 0.996 | locus YPL240C, strain hsp82, active compounds read low 0.999 | locus YPR119W, strain clb2, active compounds read low 0.981 | locus YPR141C, strain kar3, active compounds read low 0.996 | locus YPR163C, strain tif3, active compounds read low 0.975 | locus YPR167C, strain met16, active compounds read low 0.985 | strain wtn01, active compounds read low 1

Source: PubChem BioAssay AID1159580 (chemical genetic matrix, 2015)
